Publication PMC9911399, “Two distinct binding modes provide the RNA-binding protein RbFox with extraordinary sequence specificity”
Residue numbers refer to the chain shown, from its start. Whole data set: some 16,000 sequences, median “ka relative to ugcaugu” near 0.096, cut for the highest 2% near 0.35. Shown is part of a subset that was picked to be rich in the highest values.

T1: RBFOX1 RRM RbFoxmut (Fox-RRM*) (Homo sapiens, UniProt Q9NWB1 109-208, R118D;E147R;N151S;E152T)
T1 sequence: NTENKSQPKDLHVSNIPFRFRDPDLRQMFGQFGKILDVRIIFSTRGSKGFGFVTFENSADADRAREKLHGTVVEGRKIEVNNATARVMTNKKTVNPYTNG

B1: AACUUUU (DNA:RNA)
RNA: GGGAGACCGGAAUUCAGAUUGUCCAACUUUUUUAAAUCCCGUCGUAGCCACCA
DNA 1: CAATCTGAATTCCGGTCTCCC
DNA 2: TGGTGGCTACGACGGGATT
B2: AGUUUGA (DNA:RNA)
RNA: B1 RNA with A26G, C27U, U30G, U31A
DNA 1: CAATCTGAATTCCGGTCTCCC
DNA 2: TGGTGGCTACGACGGGATT
B3: UCUACAC (DNA:RNA)
RNA: GGGAGACCGGAAUUCAGAUUGUCCUCUACACUUAAAUCCCGUCGUAGCCACCA
DNA 1: CAATCTGAATTCCGGTCTCCC
DNA 2: TGGTGGCTACGACGGGATT
B4: CAUCGCC (DNA:RNA)
RNA: B3 RNA with U25C, C26A, A28C, C29G, A30C
DNA 1: CAATCTGAATTCCGGTCTCCC
DNA 2: TGGTGGCTACGACGGGATT
B5: UACCUUG (DNA:RNA)
RNA: B1 RNA with A25U, U28C, U31G
DNA 1: CAATCTGAATTCCGGTCTCCC
DNA 2: TGGTGGCTACGACGGGATT
B6: UUUAACG (DNA:RNA)
RNA: B3 RNA with C26U, C29A, A30C, C31G
DNA 1: CAATCTGAATTCCGGTCTCCC
DNA 2: TGGTGGCTACGACGGGATT
B7: GGUCAAC (DNA:RNA)
RNA: B3 RNA with U25G, C26G, A28C, C29A
DNA 1: CAATCTGAATTCCGGTCTCCC
DNA 2: TGGTGGCTACGACGGGATT
B8: AUAUCUA (DNA:RNA)
RNA: B1 RNA with A26U, C27A, U29C, U31A
DNA 1: CAATCTGAATTCCGGTCTCCC
DNA 2: TGGTGGCTACGACGGGATT
B9: CCCUAUG (DNA:RNA)
RNA: B1 RNA with A25C, A26C, U29A, U31G
DNA 1: CAATCTGAATTCCGGTCTCCC
DNA 2: TGGTGGCTACGACGGGATT
B10: GUUUAUG (DNA:RNA)
RNA: B1 RNA with A25G, A26U, C27U, U29A, U31G
DNA 1: CAATCTGAATTCCGGTCTCCC
DNA 2: TGGTGGCTACGACGGGATT
B11: UAGUAUG (DNA:RNA)
RNA: B1 RNA with A25U, C27G, U29A, U31G
DNA 1: CAATCTGAATTCCGGTCTCCC
DNA 2: TGGTGGCTACGACGGGATT
B12: GUUAUGU (DNA:RNA)
RNA: B1 RNA with A25G, A26U, C27U, U28A, U30G
DNA 1: CAATCTGAATTCCGGTCTCCC
DNA 2: TGGTGGCTACGACGGGATT
B13: UAGUAUC (DNA:RNA)
RNA: B1 RNA with A25U, C27G, U29A, U31C
DNA 1: CAATCTGAATTCCGGTCTCCC
DNA 2: TGGTGGCTACGACGGGATT
B14: CCGUAUG (DNA:RNA)
RNA: B1 RNA with A25C, A26C, C27G, U29A, U31G
DNA 1: CAATCTGAATTCCGGTCTCCC
DNA 2: TGGTGGCTACGACGGGATT
B15: GUAUGUU (DNA:RNA)
RNA: B1 RNA with A25G, A26U, C27A, U29G
DNA 1: CAATCTGAATTCCGGTCTCCC
DNA 2: TGGTGGCTACGACGGGATT
B16: CCAUAUG (DNA:RNA)
RNA: B1 RNA with A25C, A26C, C27A, U29A, U31G
DNA 1: CAATCTGAATTCCGGTCTCCC
DNA 2: TGGTGGCTACGACGGGATT
B17: GGGUAUG (DNA:RNA)
RNA: B1 RNA with A25G, A26G, C27G, U29A, U31G
DNA 1: CAATCTGAATTCCGGTCTCCC
DNA 2: TGGTGGCTACGACGGGATT

What follows are binders tested against T1, RBFOX1 RRM RbFoxmut (Fox-RRM*) (assay: EMSA; HiTS-Eq, 1 nM pool, 10 min; buffer printed only for the single-RNA assays: 10 mM Tris pH 7.5, 150 mM NaCl, 3.4 mM EDTA, 0.001% NP-40, 30 C). Conditions: tags: His6 N-terminal (pET28a); label: 5' 32P.
Procedure, shortened: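 Relative association constants, normalised to the cognate motif, were derived by comparing read counts of each RNA species with those of the control reaction. The RNA sequenced was the free fraction, separated by 8% native PAGE after a 10 min equilibration in 50 µL of 1 nM 5′-radiolabelled RNA (7 randomized nucleotides) with increasing concentrations of purified wild-type or mutant RbFox RRM.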

Binder	binding signal
B1	0.0643 KA relative to UGCAUGU
B2	0.169 KA relative to UGCAUGU
B3	0.0553 KA relative to UGCAUGU
B4	0.125 KA relative to UGCAUGU
B5	0.1 KA relative to UGCAUGU
B6	0.112 KA relative to UGCAUGU
B7	0.052 KA relative to UGCAUGU
B8	0.124 KA relative to UGCAUGU
B9	0.101 KA relative to UGCAUGU
B10	0.172 KA relative to UGCAUGU
B11	0.674 KA relative to UGCAUGU
B12	0.268 KA relative to UGCAUGU
B13	0.183 KA relative to UGCAUGU
B14	0.534 KA relative to UGCAUGU
B15	0.497 KA relative to UGCAUGU
B16	0.123 KA relative to UGCAUGU
B17	0.93 KA relative to UGCAUGU
